Hits are enriched below; roughly 27% of the tested compounds scored in any of these assays.
CYP2C9 act: increases human cytochrome P450 2C9 activity | P11712 | recombinant CYP2C9, luciferin-H conversion, luminescence; stronger effect = higher value; factor 1 = untreated enzyme, 0 = blocked | activation factor at 5 µM | 1.4% of 96,000 active;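 active = activation factor of 2 or more for CYP2C9 at a 5 µM dose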;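 note: 0 = sulfaphenazole-blocked wells and 1 = vehicle-only wells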
sEH inh: soluble epoxide hydrolase (human) inhibition; recombinant human sEH enzymatic activity assay; inhibition, % at 2 µM; 0.34% of 91,000 active; AID 707; in the data active = inhibition above about 80%
Target sequence (P34913 whole entry, looked up): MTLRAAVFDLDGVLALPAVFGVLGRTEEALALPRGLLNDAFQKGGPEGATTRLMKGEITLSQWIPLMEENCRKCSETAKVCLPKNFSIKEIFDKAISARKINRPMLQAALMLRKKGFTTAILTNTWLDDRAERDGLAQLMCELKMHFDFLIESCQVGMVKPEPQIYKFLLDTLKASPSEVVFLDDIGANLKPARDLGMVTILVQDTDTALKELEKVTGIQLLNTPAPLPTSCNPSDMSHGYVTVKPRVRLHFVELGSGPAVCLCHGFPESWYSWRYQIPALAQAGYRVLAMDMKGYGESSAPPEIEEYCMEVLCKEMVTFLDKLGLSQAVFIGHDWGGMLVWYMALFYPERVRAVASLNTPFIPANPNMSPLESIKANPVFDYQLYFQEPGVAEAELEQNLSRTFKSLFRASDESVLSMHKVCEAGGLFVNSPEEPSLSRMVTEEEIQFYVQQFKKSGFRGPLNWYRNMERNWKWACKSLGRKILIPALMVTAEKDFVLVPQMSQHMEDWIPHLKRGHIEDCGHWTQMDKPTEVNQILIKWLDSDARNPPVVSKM
CYP2C9 inh: human CYP2C9 inhibition; CYP2C9 Supersomes, luciferin-H conversion, luminescence; inhibition, % at 5 µM; 20% of 96,000 active; AID 777;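 active = blocking of liver enzyme CYP2C9 beyond about 50% at 5 µM, limit read from the data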
sEH act: activators of human soluble epoxide hydrolase; 0.04% of 91,000 active; activation, % at 2 µM; purified human sEH enzymatic activity, activator screen; P34913; in the data active = activation above about 37%
CYP2C19 act: cytochrome P450 2C19 (human) activation | P33261 | recombinant CYP2C19, luciferin-H EGE luminescence; stronger effect = higher value; 0 = fully inhibited enzyme, 1 = untreated enzyme | activation factor at 5 µM | 96,000 tested, under 10 active | AID 1025;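 active = activation factor of at least 2 at 5 µM in the primary screen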;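 note: 0 = wells with 2.5 mM tranylcypromine and 1 = vehicle-only wells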
CYP2C19 inh: blocks human cytochrome P450 2C19. P33261. inhibition, % at 5 µM. CYP2C19 Supersomes, luciferin-H EGE luminescence, 30 min. 21% of 96,000 active. AID 778;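 active = CYP2C19 inhibition above a set limit at 5 µM in the primary screen, cut at about 50% in these data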;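 note: plate controls were negative control wells for no effect and 2.5 mM tranylcypromine positive control for full effect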
* hit, by the source's call; x = not tested or not shown.

SMILES	CYP2C9 act	sEH inh	CYP2C9 inh	sEH act	CYP2C19 act	CYP2C19 inh
Cc1cc(NC(=O)Cn2nnc3sc4c(c3c2=O)CCCC4)no1	0.8	3	21	-2	0.9	6
COc1ccc(OC)c(S(=O)(=O)N2CCN(c3c(C)cccc3C)CC2)c1	0	4	98*	-5	0.5	50*
COC(=O)c1ccc2c(c1)S(=O)(=O)NC(=NCc1ccco1)S2	1.2	-13	-22	11	0.8	22
COc1ccc(C(=O)CSC2=C(C#N)C3(CCCCC3)C(C#N)=C(N)N2)cc1	0	x	98*	x	0	100*
Cc1nn(-c2ccccc2)c2c1P(=O)(O)/C(=C1\N(C)c3ccccc3C1(C)C)C=N2	1	-4	3	8	1	3
Cc1cccc(C)c1OCCCCCNCCO	1	4	4	-3	0.8	18
Cc1ccc(-n2nnnc2SCC(=O)Nc2c(C)n(C)n(-c3ccccc3)c2=O)cc1	1.8	-3	-81	5	1	-1
CCCCOCCCn1c(-c2ccco2)nc2nc3ccccc3nc21	0.5	-17	52*	16	0.5	50
C=CCNC(=S)NNC(=O)C(CCCC)CC(C)(C)O (stereo unspecified)	x	18	x	-14	x	x
CC(C)CCNC(=O)C1CCC(=O)N1C(C)C (stereo unspecified)	1.2	8	-16	-9	1.2	-20
O=C(NCCCN1CCN(c2cccc(Cl)c2)CC1)c1nc(-c2ccncc2)no1	0.1	10	87*	-9	0.3	70*
O=C(CCn1c(=O)c2sccc2n(CC(=O)OCc2ccccc2)c1=O)NCc1ccccc1	0.4	23	62*	-22	0.7	30
CCSc1nc(N)c2c(C)c(C)sc2n1	x	0	x	0	x	x
CCNC(=O)CCSc1nc2cc(Cl)ccc2o1	x	8	x	-3	x	x
CC1CN(C(=O)c2ccc(COCC(F)(F)F)o2)CC(C)O1 (stereo unspecified)	1.2	2	-19	-1	1	4
CC(C)CNC(=S)NC1CC2CCCC(C1)N2Cc1cccs1 (stereo unspecified)	1	49	-3	-48	0.6	39
Cc1ccc2c(Cl)cc(Cl)c(OCc3c(C)noc3C)c2n1	0.9	-11	8	13	0.3	67*
CC1CN(C2CCN(S(=O)(=O)c3ccc(F)cc3)CC2)CC(C)O1 (stereo unspecified)	1	8	3	-7	0.9	15
O=C(OCCCc1ccncc1)c1ccc(S(=O)(=O)N2CCOCC2)cc1	0	10	97*	-10	0	96*
c1cn(CCCNC2=NCCCCC2)cn1	0.9	-9	6	8	0.6	41
O=C(NC1CCCC1)C(c1ccccc1)N(Cc1ccc2c(c1)OCO2)C(=O)Cc1cccs1 (stereo unspecified)	x	-6	x	6	x	x
CCN=C(NCC)SC1CC(=O)N(c2ccccc2)C1=O (stereo unspecified)	1	-1	-1	1	0.1	88*
COc1ccc(NC(=O)C2CCCCN2S(=O)(=O)c2ccc(F)cc2)c(OC)c1 (stereo unspecified)	0.7	6	26	-6	0.6	43
O=S(=O)(Nc1ccc2nc(C(F)(F)F)[nH]c2c1)c1ccccc1	0.2	17	81*	-15	0	100*
COc1cccc(SCc2noc(C(=O)NC(C)C)c2C(=O)O)c1	0.4	5	61*	0	0.9	11
SMILES	CYP2C9 act	sEH inh	CYP2C9 inh	sEH act	CYP2C19 act	CYP2C19 inh
CCC(C)(C)NC(=O)CN(Cc1cccs1)C(=O)C(=O)Nc1ccc2c(c1)OCCO2	0.3	7	72*	-4	0.5	46
CCCOc1ccc(C(=O)NC(=S)Nc2nc(C)c(C(=O)N(C)C)s2)cc1	0.6	-1	43	1	0.4	63*
Cc1c(C(=O)OCc2ccccc2)nnn1-c1nonc1N	0.6	x	38	x	0	99*
CCSc1nnc(NC(=O)C(CC)Oc2ccccc2)s1 (stereo unspecified)	0.2	x	80*	x	0.7	34
CCCn1c(SCC(=O)N2CCCc3ccccc32)nc2c1c(=O)n(C)c(=O)n2C	0.2	-10	79*	9	0.7	31
COc1ccc(Cc2nc(C(=O)Nc3ccccc3)cs2)cc1	0.1	14	90*	-16	0.1	88*
Cn1nc(-c2ccccc2)c(CSc2ccccc2)c1Cl	0.9	3	14	0	0.8	16
O=C1CN(C(=O)CSc2nnnn2-c2ccc(Cl)cc2)c2ccccc2N1	1	-6	-5	5	0.9	13
O=C(Nc1cccc(C(F)(F)F)c1)c1cccnc1N1CCN(c2ccccc2)CC1	0.5	1	49	2	0.4	58*
C=CCn1c(SCc2c(Cl)cccc2Cl)nnc1-c1cccnc1	0.7	1	35	-2	0.5	54*
CCC(C)NC(=O)CN(c1ccc2c(c1)OCO2)S(=O)(=O)c1c(C)n[nH]c1C (stereo unspecified)	0.5	x	52*	x	0.2	76*
Cn1nnnc1SCCOc1ccc(C#N)cc1	1	-2	-5	3	0.4	62*
COc1ccc2c(c1)CCc1c(C(=O)NCCN3CCOCC3)noc1-2	1	x	2	x	1	4
CCOC1=NC(C(=O)O)c2ccccc2/C(=C(/C)Cl)N1 (stereo unspecified)	0.8	4	22	-3	0.7	30
Cc1ccc(-c2nnn(CC(=O)Nc3ccccc3N3CCOCC3)n2)cc1	0.2	-14	79*	14	0.7	26
Cc1ccc(CCNC(=O)C23CN(Cc4ccccc4)CC2C(c2ccc([N+](=O)[O-])cc2)=NO3)cc1 (stereo unspecified)	1	10	3	-9	0.7	34
CCCCOC(=O)c1ccc(NC(=O)c2cc(Cl)ccc2OC)cc1	2.5*	1	-148	2	0.8	23
O=C(CCn1c(=O)c2sccc2n(CC(=O)OCc2ccccc2)c1=O)NCc1ccco1	0.4	7	58*	-9	0.7	30
Cc1cc(OCc2nc(-c3cccnc3)no2)c(C)cc1Br	1.1	4	-11	0	0.8	24
N#CC1(c2ccccc2)CCCN1C(=O)c1ccccc1Br (stereo unspecified)	1	3	0	-4	0.9	11
COc1ccccc1CCNC(=O)CCn1c(=O)oc2ccccc21	0.6	x	44	x	0.2	83*
CCCN(CCC)CCNS(=O)(=O)c1ccc2c(c1)CCN2C(=O)C1CCC1	0.6	-11	40	8	0.1	94*
Cc1noc(/C=C/N(C)C)c1S(=O)(=O)N1CCCC(C(=O)NC2CCCCC2C)C1 (stereo unspecified)	0.5	24	47	-21	0.9	15
CC(C)(C)NC(=O)c1ccc2c(c1)N(CC(=O)N1CCN(c3ccccc3F)CC1)C(=O)C(C)(C)O2	0.7	x	33	x	0.9	14

High-throughput results deposited in PubChem by several laboratories.
